# PubChem BioAssay AID1509 (The Scripps Research Institute Molecular Screening Center, 2009)
# Out of some 220,000 compounds screened, about 770 (0.35%) were called active. The entries come from a sample that favours actives as a whole. Unmarked numbers belong to inactive results. No stated cut-off is given here; in the data, active means activation above about 11%; inactive means the rest.
# Target: Sphingosine 1-phosphate receptor 4 (Homo sapiens) (UniProt O95977)
# Test: activators of human S1P4 receptor – cell-based, primary screen (AID 1509);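 further: 0% = DMSO vehicle and 100% = reference agonist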
# Conditions: S1P4-expressing cell line, agonist reporter assay; at 4.98 µM; stronger effect = higher value
# Chain of Sphingosine 1-phosphate receptor 4 (Homo sapiens) (O95977 whole entry, looked up): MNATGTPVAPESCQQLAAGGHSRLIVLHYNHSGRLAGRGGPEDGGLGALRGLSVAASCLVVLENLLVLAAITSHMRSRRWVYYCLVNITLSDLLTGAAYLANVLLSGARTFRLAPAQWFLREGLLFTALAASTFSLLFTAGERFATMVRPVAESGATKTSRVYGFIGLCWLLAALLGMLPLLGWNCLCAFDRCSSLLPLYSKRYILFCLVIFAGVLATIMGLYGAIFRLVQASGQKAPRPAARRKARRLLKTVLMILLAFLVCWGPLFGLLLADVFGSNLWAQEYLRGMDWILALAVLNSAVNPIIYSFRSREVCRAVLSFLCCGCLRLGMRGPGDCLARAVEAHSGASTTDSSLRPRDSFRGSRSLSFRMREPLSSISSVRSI
row,SMILES,activation
1,N#Cc1c(NC(=O)C2CC(Cl)=CCC2C(=O)O)sc2c1CCCCC2 (stereo not drawn),0.41%
2,C=CCOc1c(CNn2cn[nH]c2=S)cccc1OC,0.93%
3,O=C(CSc1nnc(Nc2ccccc2)s1)Nc1cccnc1Cl,62.7% (active)
4,Cc1cc(C)c(C#N)c(SCc2ccccc2C(=O)O)n1,0.52%
5,Fc1ccc(Nc2nnns2)cc1,1.1%
6,CC(Oc1ccc(-c2ccccc2)c(F)c1)c1ccn(S(=O)(=O)c2cccc3ccccc23)n1 (stereo not drawn),-2.56%
7,CCC(C)(C)NC(=O)C1c2ccccc2Oc2ccccc21,0.03%
8,COc1ccc(-c2ccc(CCC(=O)O)n2NC(=O)c2ccc(C(C)(C)C)cc2)cc1,-0.13%
9,O=C(COC(=O)Cc1ccc(F)cc1)Nc1cc(S(=O)(=O)N2CCOCC2)ccc1N1CCCC1,17.3% (active)
10,COc1ccc(C2CC(c3cccs3)=NN2c2nc(C)c(C(C)=O)s2)cc1OC (stereo not drawn),2.99%
11,Cc1c(NC(=O)Nc2ccccc2)cccc1[N+](=O)[O-],1.03%
12,O=C1COc2ccc(C(=O)COC(=O)C3CC(O)CN3S(=O)(=O)c3ccc(Cl)cc3)cc2N1 (stereo not drawn),1.17%
13,COc1ccc(NC(=O)C(=O)NCC(=O)Nc2cccc(C(F)(F)F)c2)cc1,0.93%
14,Cc1ccc(Cn2ccc(NC(=O)c3cc(C(C)C)on3)n2)cc1,-0.1%
15,O=C(CCn1c(SCC(=O)c2ccccc2)nc2ccccc2c1=O)NCc1ccc(F)cc1,0.31%
16,O=C(NNS(=O)(=O)c1ccccc1)c1cnn(-c2ccc(Cl)cc2)c1C(F)(F)F,1.09%
17,Nc1cccc(S(=O)(=O)Nc2ccc(SC(F)F)cc2)c1,1.21%
18,Cc1ccc(CC(=O)Nc2cccc(C#N)c2)cc1,1.55%
19,O=C(COC(=O)c1cc([N+](=O)[O-])ccc1NCc1ccccc1)NC1CCCCC1,15.3% (active)
20,Cc1noc(C)c1COC(=O)c1cc2ccccc2cc1O,-2.59%
21,COC(=O)c1c(NC(=O)CN2C(=O)NC(CCc3ccccc3)C2=O)sc2c1CCCCC2 (stereo not drawn),0.65%
22,O=C(OCc1ccc([N+](=O)[O-])cc1)c1ccccn1,-1.16%
23,CNC(=O)c1[nH]cnc1C(=O)N[C@@H](CC(C)C)C(=O)OCc1ccccc1,30.9% (active)
24,CCOC(=O)/C=c1\s/c(=C\c2ccc(C#N)cc2)c(=O)n1CC(=O)Nc1cccc(C)c1C,-0.03%

row,SMILES,activation
1,Cc1cc(C(=O)NNC(=O)CCC2CCCCC2)c(C)o1,0.49%
2,Cc1cc(NC(=O)c2cc(-c3cccs3)on2)nn1Cc1ccc(Cl)cc1,13.1% (active)
3,COCCNC(=O)c1ccc(-n2c(SCc3cccnc3)nc3ccccc3c2=O)cc1,1.25%
4,COc1ccc(-c2cn3ccc(C)cc3n2)cc1,0.65%
5,Cc1ccc(NC(=O)N2CCSc3ccccc32)cc1,0.59%
6,O=C(O)CCn1cc(/C=C/C(=O)c2ccc(Cl)cc2)c(-c2cccc(Br)c2)n1,0.7%
7,C=CCn1c(SCn2nnc3ccccc3c2=O)nnc1-c1ccc(Cl)cc1,19% (active)
8,CC(C)c1ccc(NC(=S)NC2CC3C=CC2C3)cc1 (stereo not drawn),-1.16%
9,Cn1c(=O)c2c(nc(N3CCOCC3)n2CCNC2=NCCC2)n(C)c1=O,-3.47%
10,Cc1cc(C)cc(NC(=O)CSc2ccccc2)c1,-1.04%
11,FC(F)(F)c1ccnc(Oc2ccc(C3=NCCS3)cc2)c1,-0.27%
12,CCOC(=O)NNC(=O)c1ccc(Cl)cc1,-0.78%
13,CN(C)c1nc(-c2cccnc2)nc(-c2ccc(Cl)cc2)c1C#N,0.37%
14,O=[N+]([O-])c1ccc(F)cc1Oc1nc(-c2cccnc2)nc2ccccc12,0.24%
15,O=[N+]([O-])c1cccc(Nc2c3ccccc3nc3ccccc23)c1,13.1% (active)
16,CCOc1ccc(N2CC(C(=O)N/N=C/c3sccc3C)CC2=O)cc1 (stereo not drawn),-0.25%
17,C/C(CCC(=O)OC[C@H]1O[C@H](C#Cc2ccccc2)C=C[C@@H]1Oc1ccc(C)cc1)=N\OC[C@@H](O)[C@H]1O[C@@H]2OC(C)(C)O[C@@H]2[C@H]1O,0.09%
18,COc1ccc(CCNC(=O)COC(=O)Cc2cc(OC)c(OC)c(OC)c2)cc1,-1.28%
19,O=C(COC(=O)c1ccccc1F)Nc1cc(S(=O)(=O)N2CCOCC2)ccc1N1CCCC1,-0.01%
20,Cc1ccc(NC(=O)Nc2ccccc2)c(Br)c1,19.4% (active)
21,O=C1CCCc2nn(-c3ccccc3)nc21,-2.78%
22,CS(=O)(=O)c1sc(C(=O)NC(=S)Nc2ccc(OC(F)(F)F)cc2)c2c1C=CCC2,-1.4%
23,O=C1C=C(c2ccc(Cl)cc2)C(=O)N1Nc1ccccc1,-3.55%
24,N/C(=N\OC(=O)c1ccc([N+](=O)[O-])cc1)c1ccccn1,-0.02%

row,SMILES,activation
1,CCc1ccc(-n2c(=S)sc3c(=O)n(-c4ccccc4OC)c(=S)[nH]c32)cc1,1.93%
2,O=c1cc(N2CCCCC2)c(-c2ccccc2)nn1Cc1cccc(F)c1,0.58%
3,CC(=O)Nc1ccc(SCC(=O)Nc2ccccc2Oc2ccccc2)cc1,13.2% (active)
4,CCCCc1ccc(S(N)(=O)=O)cc1,-0.75%
5,CC1(C)CC(=O)c2c(n(S(=O)(=O)c3ccccc3)c3ccc(NS(=O)(=O)c4ccccc4)cc23)C1,-0.65%
6,O=C(c1cc(-c2cccs2)on1)N1CCCCC1,0.14%
7,Brc1ccc(-c2n(-c3ccccn3)c3ccccc3[n+]2-c2ccccn2)cc1,-0.47%
8,CC(=O)c1ccc(S(=O)(=O)N2CCN(C(=O)/C=C/c3ccc4ccccc4n3)CC2)cc1,-0.28%
9,CC(=O)c1cccc(NC(=O)Nc2ccc(C)cc2)c1,-3.97%
10,O=C(NC1CCCCC1)C1CCCN(S(=O)(=O)c2ccc(Br)s2)C1 (stereo not drawn),1.69%
11,Cc1csc(/N=C/N(C)C)c1C#N,0.51%
12,Cc1ccsc1/C=N/n1c(=S)[nH]nc(C)c1=O,3.22%
13,NC(=O)c1ccccc1N=Cc1ccc2ccccc2c1,0.55%
14,CCc1ccc(NC(=O)N[C@H](C(=O)O)C(C)CC)cc1 (stereo partly drawn),-0.3%
15,O=C(NCc1ccccc1)C1CCCN(c2nc3ccsc3c(=O)s2)C1 (stereo not drawn),2.93%
16,O=C(O)C1C2CC2CN1C(=O)c1ccc(Cl)cc1Cl (stereo not drawn),0.08%
17,O=C(COC(=O)C1CCN(S(=O)(=O)c2ccc3c(c2)OCCO3)CC1)Nc1ccccc1OC(F)F,2.37%
18,Cc1ccc(SCC(=O)Nc2ccc3c(c2)OCCO3)cc1,-0.03%
19,Cc1ccc(N/C(N)=N/c2nc(C(F)(F)F)cc(C(F)(F)F)n2)cc1,2.06%
20,O=C(CSc1ccc(-c2ccc(F)cc2)nn1)Nc1ccc2c(c1)OCCO2,57.3% (active)
21,CCN(CC)CCCSc1nc2ccccc2s1,-1.06%
22,CC(C)(C)n1cnnc1Sc1ccc([N+](=O)[O-])cn1,-0.36%
23,Cc1ccc(C(=O)NC(=S)Nc2ccccc2C)cc1,1.14%
24,COc1ccccc1CNC(=O)CCn1c(=O)sc2ccccc21,-0.92%

row,SMILES,activation
1,COc1ccccc1CNC(=O)c1cc(=O)c2ccccc2o1,0.7%
2,Cc1cc(C)c(C#N)c(SCC(=O)Nc2ccccc2)n1,2.39%
3,Cc1ccc(/C=N/NC(=O)Cn2ccc(C(F)(F)F)n2)o1,1.08%
4,CC1CCCC(NC(=O)COC(=O)[C@@H]2CC(O)CN2S(=O)(=O)c2ccc3c(c2)OCCO3)C1C (stereo partly drawn),194% (active)
5,O=C1C(Cc2ccc(O)cc2)NC(=S)N1Cc1ccccc1 (stereo not drawn),0.05%
6,COc1ccc(S(=O)(=O)N2CCN(C(=O)c3cc(C)oc3C)CC2)cc1,0.82%
7,Cc1nc(-c2nnc(SCC(=O)Nc3cc(C(F)(F)F)cc(C(F)(F)F)c3)n2C)cs1,-0.18%
8,CC(=O)N1CCC(N(C(=O)Nc2ccc(Cl)cc2)C(C)C)CC1,-0.35%
9,O=C(COc1cccc2ccccc12)Nc1cc(S(=O)(=O)N2CCOCC2)ccc1N1CCOCC1,-0.32%
10,Cc1cc(C(=O)COC(=O)C2CC2)c(C)n1-c1ccc(F)cc1,1.5%
11,CCn1c(CNC(=O)c2ccco2)nnc1SCC(=O)Nc1cccc(F)c1,1.91%
12,CC(=O)c1ccc(N2CCN(C(=O)c3ccc4nc[nH]c4c3)CC2)cc1,0.76%
13,COc1ccc(C2CC(c3cccs3)=NN2c2ccccc2)cc1 (stereo not drawn),11.6% (active)
14,COc1ccc(C2CC(c3cccs3)=NN2C(=O)CSc2nncs2)cc1OC (stereo not drawn),0.18%
15,Cn1nnnc1NCc1ccc(Cl)c(Cl)c1,0.14%
16,CCOC(=O)N1CCN(c2c(NCCN3CCN(c4ccccc4F)CC3)c(=O)c2=O)CC1,1.24%
17,Cc1c(C(=O)Nc2cccc(-c3nnc4n3CCCCC4)c2)oc2ccccc12,2.38%
18,CCCCOc1ccc(-c2nnc(-c3ccco3)o2)cc1,0.55%
19,Cc1ccc(NC(=O)CC2C(=O)N(Cc3ccccc3)C(=S)N2NC(=O)c2cccc(F)c2)c(C)c1 (stereo not drawn),2.02%
20,CC(=O)c1cc(C#N)c(N2CC(C)OC(C)C2)nc1C (stereo not drawn),2.12%
21,Cn1c(SCC(=O)N2CCOCC2)nnc1-c1ccc2ncccc2c1,1.83%
